This passage reports inhibition results from ChEMBL document CHEMBL1961873, “Compounds: GSK PKIS; Assays: Nanosyn kinase panel” (2012).

Test [1] concerns the target T1, Serine/threonine-protein kinase D2 (Homo sapiens) (UniProt Q9BZL6).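 Further: mean value of PRKD2 inhibition, from the GSK PKIS screening panel.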
T1 sequence (whole entry): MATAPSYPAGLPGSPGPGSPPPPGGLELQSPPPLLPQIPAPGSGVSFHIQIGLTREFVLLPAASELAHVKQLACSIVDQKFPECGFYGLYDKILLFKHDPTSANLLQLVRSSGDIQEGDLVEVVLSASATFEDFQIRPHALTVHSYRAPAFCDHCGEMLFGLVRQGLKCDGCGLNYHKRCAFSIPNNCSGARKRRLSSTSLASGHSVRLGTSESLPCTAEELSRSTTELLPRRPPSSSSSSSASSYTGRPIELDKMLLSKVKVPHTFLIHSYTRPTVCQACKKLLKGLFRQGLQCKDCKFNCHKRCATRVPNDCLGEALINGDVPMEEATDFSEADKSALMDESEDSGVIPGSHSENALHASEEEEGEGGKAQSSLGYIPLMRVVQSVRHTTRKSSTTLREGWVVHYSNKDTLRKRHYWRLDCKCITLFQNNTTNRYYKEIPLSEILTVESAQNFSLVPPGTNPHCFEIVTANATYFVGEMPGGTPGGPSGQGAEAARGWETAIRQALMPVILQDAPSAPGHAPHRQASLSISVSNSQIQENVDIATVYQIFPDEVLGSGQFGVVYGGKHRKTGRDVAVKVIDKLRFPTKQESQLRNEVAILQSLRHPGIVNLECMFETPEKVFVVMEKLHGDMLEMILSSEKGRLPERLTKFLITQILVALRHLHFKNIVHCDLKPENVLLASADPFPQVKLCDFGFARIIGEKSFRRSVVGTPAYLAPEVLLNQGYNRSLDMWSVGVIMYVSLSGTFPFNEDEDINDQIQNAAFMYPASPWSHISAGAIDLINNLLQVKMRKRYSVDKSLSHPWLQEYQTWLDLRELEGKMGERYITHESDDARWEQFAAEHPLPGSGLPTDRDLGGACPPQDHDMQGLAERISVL
Particulars: at 1 µM.

The target in test [2] is T2, Serine/threonine-protein kinase D3 (Homo sapiens) (UniProt O94806).
T2 sequence (whole entry): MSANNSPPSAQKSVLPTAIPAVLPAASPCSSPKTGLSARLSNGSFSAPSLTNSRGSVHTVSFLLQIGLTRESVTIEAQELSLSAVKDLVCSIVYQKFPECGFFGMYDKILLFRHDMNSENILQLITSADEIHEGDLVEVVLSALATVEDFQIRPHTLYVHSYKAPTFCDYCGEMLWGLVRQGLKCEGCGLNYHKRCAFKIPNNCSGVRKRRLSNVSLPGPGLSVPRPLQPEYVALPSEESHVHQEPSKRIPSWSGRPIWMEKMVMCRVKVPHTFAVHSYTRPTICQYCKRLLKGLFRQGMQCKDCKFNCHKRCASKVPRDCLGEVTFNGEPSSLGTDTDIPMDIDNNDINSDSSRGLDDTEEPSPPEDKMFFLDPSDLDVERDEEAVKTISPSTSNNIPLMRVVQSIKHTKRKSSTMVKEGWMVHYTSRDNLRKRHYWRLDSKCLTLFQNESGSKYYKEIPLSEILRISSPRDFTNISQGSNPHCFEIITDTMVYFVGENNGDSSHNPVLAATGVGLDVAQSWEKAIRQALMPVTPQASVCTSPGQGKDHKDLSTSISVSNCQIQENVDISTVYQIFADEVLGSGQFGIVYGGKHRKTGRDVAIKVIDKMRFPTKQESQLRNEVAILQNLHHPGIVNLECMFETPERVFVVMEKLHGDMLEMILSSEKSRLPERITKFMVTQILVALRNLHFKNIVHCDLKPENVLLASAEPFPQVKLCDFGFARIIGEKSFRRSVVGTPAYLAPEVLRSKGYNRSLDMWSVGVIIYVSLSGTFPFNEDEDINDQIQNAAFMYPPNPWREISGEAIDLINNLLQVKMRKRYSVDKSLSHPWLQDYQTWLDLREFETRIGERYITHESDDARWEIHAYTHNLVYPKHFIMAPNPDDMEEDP
The conditions noted are these: at 0.1 µM.

The target in test [3] is T2, Serine/threonine-protein kinase D3 (Homo sapiens). The conditions noted are these: at 1 µM.
For test [4], the target named is T3, cGMP-dependent protein kinase 1 (Homo sapiens) (UniProt Q13976).
T3 sequence (whole entry): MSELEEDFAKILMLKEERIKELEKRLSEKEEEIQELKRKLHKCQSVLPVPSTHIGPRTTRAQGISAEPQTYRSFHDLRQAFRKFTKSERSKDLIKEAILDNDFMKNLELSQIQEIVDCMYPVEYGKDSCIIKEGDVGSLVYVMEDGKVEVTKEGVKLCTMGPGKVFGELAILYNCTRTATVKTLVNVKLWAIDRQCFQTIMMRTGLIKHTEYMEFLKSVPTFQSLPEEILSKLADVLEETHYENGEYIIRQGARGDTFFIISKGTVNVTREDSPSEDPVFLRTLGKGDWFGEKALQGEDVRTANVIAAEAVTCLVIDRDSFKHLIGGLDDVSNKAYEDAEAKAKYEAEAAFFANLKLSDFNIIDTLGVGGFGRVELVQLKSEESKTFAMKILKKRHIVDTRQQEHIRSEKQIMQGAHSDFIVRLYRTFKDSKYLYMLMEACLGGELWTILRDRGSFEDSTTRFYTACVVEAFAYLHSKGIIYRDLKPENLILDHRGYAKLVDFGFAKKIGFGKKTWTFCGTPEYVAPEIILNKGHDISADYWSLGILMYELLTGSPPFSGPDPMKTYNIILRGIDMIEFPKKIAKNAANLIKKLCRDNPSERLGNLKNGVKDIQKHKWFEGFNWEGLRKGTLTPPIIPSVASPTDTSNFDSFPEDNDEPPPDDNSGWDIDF
The conditions noted are these: at 0.1 µM.

The target in test [5] is T3, cGMP-dependent protein kinase 1 (Homo sapiens). The conditions noted are these: at 1 µM.
In test [6] the target is T4, cGMP-dependent protein kinase 2 (Homo sapiens) (UniProt Q13237).
T4 sequence (whole entry): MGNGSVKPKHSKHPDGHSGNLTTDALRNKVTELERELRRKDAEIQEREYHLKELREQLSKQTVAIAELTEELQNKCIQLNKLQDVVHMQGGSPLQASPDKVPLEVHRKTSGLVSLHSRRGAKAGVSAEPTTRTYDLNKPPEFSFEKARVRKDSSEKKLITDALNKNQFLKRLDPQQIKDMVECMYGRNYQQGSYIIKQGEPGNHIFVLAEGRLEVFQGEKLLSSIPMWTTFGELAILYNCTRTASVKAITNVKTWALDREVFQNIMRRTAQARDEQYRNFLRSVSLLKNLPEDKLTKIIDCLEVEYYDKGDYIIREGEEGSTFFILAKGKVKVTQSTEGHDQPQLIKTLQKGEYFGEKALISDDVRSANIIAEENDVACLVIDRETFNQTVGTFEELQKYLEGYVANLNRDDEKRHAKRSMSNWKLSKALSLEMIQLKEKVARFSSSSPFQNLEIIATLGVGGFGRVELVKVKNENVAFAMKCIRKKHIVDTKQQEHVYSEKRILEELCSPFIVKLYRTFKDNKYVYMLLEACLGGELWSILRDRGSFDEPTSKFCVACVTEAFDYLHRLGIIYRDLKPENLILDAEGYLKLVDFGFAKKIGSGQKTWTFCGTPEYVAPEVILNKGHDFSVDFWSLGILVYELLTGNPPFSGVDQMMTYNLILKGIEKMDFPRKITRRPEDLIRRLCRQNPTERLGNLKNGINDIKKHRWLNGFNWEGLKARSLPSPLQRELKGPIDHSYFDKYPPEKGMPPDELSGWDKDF
The conditions noted are these: at 0.1 µM.

The target of test [7] is T4, cGMP-dependent protein kinase 2 (Homo sapiens). The conditions noted are these: at 1 µM.
For test [8], the target named is T5, cAMP-dependent protein kinase catalytic subunit PRKX (Homo sapiens) (UniProt P51817).
T5 sequence (whole entry): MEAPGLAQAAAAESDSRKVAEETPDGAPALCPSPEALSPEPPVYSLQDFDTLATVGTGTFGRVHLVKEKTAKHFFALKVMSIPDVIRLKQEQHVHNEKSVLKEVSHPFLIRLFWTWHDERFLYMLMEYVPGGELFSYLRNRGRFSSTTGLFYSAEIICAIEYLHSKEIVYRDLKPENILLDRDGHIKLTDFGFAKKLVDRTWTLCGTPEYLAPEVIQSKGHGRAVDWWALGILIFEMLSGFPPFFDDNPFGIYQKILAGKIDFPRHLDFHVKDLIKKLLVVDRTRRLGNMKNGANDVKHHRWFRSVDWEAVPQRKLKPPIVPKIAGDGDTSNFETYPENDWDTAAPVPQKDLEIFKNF
Particulars: at 0.1 µM.

Test [9] deals with T5, cAMP-dependent protein kinase catalytic subunit PRKX (Homo sapiens). Particulars: at 1 µM.
Test [10] has as its target Rho-associated protein kinase 1 (Homo sapiens) (UniProt Q13464). The conditions noted are these: at 0.1 µM.
For test [11] the target is unchanged. Particulars: at 1 µM.
Test [12] addresses Rho-associated protein kinase 2 (Homo sapiens) (UniProt O75116). Particulars: at 0.1 µM.
The target is the same in test [13]. The conditions noted are these: at 1 µM.
Test [14] concerns the target Ribosomal protein S6 kinase alpha-1 (Homo sapiens) (UniProt Q15418). Particulars: at 0.1 µM.
Test [15] shares this target. Particulars: at 1 µM.
Test [16] has as its target Ribosomal protein S6 kinase alpha-3 (Homo sapiens) (UniProt P51812). The conditions noted are these: at 0.1 µM.
Test [17] has the same target. The conditions noted are these: at 1 µM.
Test [18] deals with Ribosomal protein S6 kinase alpha-2 (Homo sapiens) (UniProt Q15349). The conditions noted are these: at 0.1 µM.
Ribosomal protein S6 kinase alpha-2 (Homo sapiens), sequence (Q15349 whole entry): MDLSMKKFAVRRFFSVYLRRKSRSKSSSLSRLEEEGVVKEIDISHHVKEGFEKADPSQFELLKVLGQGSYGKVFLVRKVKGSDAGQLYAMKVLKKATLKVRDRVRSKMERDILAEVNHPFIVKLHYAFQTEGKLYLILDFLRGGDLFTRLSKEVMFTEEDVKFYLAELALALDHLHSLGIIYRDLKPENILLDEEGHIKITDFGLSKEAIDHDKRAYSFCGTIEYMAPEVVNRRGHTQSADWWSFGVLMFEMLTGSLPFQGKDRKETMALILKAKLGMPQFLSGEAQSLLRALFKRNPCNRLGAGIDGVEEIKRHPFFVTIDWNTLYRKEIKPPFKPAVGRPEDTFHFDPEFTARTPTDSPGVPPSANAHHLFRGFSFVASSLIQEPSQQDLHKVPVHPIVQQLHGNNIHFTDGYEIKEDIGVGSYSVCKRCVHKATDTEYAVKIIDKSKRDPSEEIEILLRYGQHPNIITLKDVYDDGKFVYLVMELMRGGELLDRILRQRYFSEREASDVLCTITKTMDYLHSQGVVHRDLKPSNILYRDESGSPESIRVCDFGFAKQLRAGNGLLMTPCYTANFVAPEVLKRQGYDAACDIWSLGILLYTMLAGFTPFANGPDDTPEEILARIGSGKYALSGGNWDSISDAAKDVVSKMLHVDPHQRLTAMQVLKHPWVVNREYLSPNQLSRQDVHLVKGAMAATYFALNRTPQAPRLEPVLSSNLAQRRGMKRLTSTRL
Test [19] shares this target. The conditions noted are these: at 1 µM.
In test [20] the target is Ribosomal protein S6 kinase alpha-6 (Homo sapiens) (UniProt Q9UK32). Particulars: at 0.1 µM.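 Further: reported value is the mean inhibition of RSK4, from the GSK PKIS kinase inhibitor screen.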

Rho-associated protein kinase 1 (Homo sapiens), sequence (Q13464 2-1354 limits assumed): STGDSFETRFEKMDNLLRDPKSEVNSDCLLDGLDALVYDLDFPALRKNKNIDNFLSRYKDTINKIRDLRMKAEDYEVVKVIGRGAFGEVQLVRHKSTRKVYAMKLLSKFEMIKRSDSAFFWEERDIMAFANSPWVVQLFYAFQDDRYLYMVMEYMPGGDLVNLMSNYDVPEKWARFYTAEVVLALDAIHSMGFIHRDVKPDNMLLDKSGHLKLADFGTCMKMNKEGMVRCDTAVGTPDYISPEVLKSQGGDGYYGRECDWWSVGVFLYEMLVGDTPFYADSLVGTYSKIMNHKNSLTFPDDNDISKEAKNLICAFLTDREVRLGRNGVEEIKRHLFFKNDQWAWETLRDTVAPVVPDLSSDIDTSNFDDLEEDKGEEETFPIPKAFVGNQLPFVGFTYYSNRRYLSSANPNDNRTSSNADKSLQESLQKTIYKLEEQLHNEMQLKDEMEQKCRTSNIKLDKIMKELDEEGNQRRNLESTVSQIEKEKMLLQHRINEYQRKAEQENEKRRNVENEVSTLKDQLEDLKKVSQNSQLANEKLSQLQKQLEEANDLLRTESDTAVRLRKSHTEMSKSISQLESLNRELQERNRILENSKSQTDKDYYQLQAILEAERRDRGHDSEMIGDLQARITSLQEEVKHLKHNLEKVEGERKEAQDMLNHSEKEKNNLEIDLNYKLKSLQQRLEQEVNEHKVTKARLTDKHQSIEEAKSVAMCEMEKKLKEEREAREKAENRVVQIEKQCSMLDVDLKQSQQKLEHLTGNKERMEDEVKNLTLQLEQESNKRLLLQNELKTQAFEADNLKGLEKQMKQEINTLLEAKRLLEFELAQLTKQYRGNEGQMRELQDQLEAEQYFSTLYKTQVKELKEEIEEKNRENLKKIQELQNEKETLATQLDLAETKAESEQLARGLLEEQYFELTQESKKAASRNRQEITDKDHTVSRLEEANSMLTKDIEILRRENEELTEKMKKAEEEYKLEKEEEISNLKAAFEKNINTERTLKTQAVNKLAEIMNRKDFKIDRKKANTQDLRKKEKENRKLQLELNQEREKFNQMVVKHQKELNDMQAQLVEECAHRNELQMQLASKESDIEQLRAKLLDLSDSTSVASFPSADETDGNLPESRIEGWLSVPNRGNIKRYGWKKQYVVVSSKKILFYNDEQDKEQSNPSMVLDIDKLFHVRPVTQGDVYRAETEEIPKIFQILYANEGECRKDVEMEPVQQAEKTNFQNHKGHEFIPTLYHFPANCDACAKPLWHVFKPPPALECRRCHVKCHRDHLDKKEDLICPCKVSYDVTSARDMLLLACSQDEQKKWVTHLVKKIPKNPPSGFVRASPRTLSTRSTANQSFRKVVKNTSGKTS
Ribosomal protein S6 kinase alpha-3 (Homo sapiens), sequence (P51812 whole entry): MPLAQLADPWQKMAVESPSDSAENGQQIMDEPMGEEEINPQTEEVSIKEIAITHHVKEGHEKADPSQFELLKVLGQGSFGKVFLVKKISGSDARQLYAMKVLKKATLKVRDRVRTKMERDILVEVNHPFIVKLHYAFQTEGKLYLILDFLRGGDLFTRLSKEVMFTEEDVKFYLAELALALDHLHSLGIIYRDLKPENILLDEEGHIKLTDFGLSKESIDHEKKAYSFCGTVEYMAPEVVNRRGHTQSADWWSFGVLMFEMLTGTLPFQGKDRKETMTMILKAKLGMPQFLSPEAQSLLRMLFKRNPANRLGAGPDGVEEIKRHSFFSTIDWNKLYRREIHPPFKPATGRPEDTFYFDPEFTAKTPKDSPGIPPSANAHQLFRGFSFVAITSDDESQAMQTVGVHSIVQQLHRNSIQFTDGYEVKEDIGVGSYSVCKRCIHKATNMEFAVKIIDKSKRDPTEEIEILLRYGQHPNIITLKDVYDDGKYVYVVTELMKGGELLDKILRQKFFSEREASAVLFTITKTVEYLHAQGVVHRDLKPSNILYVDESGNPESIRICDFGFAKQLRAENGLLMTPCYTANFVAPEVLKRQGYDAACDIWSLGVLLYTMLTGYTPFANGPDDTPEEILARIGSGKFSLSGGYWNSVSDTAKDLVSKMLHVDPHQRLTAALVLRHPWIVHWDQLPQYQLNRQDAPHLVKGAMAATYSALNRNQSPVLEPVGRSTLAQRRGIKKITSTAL
Rho-associated protein kinase 2 (Homo sapiens), sequence (O75116 whole entry, looked up): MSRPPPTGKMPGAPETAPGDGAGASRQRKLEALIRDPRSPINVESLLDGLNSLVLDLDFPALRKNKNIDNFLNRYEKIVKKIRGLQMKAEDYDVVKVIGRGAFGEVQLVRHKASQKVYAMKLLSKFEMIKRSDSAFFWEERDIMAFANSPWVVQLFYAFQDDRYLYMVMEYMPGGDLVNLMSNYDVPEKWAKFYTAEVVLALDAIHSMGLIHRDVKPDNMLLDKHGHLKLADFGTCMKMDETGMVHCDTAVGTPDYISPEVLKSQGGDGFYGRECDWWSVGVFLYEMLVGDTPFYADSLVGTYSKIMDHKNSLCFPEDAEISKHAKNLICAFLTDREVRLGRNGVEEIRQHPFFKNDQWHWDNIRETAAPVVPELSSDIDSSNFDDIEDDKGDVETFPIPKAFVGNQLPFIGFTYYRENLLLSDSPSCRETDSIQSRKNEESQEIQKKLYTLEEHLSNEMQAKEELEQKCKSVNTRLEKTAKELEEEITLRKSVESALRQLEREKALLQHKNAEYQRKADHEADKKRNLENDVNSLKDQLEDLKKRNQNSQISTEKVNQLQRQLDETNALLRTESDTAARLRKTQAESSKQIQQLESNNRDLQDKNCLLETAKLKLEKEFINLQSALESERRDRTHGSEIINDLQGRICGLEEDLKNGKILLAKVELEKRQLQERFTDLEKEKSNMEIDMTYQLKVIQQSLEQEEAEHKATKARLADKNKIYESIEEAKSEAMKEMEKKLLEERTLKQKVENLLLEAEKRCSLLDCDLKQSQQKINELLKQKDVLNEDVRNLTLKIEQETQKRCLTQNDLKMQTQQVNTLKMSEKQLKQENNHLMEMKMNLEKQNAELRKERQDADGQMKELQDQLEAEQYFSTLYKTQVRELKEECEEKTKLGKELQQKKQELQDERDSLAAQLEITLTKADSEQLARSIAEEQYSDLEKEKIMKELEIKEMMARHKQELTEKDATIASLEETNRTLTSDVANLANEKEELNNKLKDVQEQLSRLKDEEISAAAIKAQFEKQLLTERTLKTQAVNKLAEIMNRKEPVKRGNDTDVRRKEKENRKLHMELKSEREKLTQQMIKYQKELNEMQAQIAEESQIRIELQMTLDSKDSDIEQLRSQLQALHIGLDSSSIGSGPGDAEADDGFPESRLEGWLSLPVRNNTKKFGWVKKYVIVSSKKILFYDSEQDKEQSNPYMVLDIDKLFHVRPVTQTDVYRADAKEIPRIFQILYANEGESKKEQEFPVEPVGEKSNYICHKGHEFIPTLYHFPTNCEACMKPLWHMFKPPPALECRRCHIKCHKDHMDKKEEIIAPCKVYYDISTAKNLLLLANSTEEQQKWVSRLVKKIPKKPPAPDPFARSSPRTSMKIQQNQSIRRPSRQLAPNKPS
Ribosomal protein S6 kinase alpha-1 (Homo sapiens), sequence (Q15418 whole entry): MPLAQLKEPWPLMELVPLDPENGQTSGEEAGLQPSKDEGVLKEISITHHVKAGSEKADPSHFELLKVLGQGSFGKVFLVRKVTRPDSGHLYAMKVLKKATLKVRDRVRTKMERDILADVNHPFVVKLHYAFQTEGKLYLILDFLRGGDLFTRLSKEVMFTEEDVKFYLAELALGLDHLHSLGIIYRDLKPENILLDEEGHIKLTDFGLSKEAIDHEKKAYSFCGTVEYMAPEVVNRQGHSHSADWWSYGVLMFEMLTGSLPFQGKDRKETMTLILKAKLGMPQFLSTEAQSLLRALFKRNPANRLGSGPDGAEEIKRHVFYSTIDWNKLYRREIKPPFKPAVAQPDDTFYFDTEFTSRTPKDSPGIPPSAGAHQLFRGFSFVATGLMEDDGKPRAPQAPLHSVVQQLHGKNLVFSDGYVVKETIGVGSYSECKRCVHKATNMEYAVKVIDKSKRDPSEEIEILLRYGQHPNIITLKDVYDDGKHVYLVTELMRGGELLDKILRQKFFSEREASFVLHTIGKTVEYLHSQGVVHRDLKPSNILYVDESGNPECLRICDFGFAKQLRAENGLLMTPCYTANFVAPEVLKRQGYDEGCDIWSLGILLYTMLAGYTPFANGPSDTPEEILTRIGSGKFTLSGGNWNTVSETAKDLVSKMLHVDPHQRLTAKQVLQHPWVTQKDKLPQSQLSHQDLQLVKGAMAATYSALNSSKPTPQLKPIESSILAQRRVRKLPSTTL

One may read the inhibition as the relative decrease from the control value, in per cent. For the molecule `Fc1cccc(COc2ccc(Nc3ncnc4cc(-c5ccc[nH]5)sc34)cc2Cl)c1`, the inhibition in [1] is -2.9%; in [2] it was -1.25%; in test [3] it was -2.13%; in test [4] it was 3.64%; in test [5], 4.28%; in test [6], 2.82%. The inhibition in test [7] is 2.46%; in test [8], 2%; in test [9], 3.5%; in [10], 0.2%; in test [11], 1.71%; in test [12], 1.64%. In addition, the inhibition in test [13] was determined as 2.17%; in test [14] it was 2.06%; in test [15], 0.75%; in [16] it was 2.4%; in test [17], 2.56%; in test [18], 1.77%. Moreover, the inhibition in test [19] is 2.41%; in [20], 1.15%.
Consider `[O-][S+]1CCN(Cc2ccc(-c3ccc4ncnc(Nc5ccc(OCc6ccccc6)c(F)c5)c4c3)o2)CC1`, for which the inhibition in test [1] worked out at 4.32%; in test [2], 2.88%; in test [3], 3.26%; in test [4], 1.05%; in test [5], 3.37%; in [6], 0.25%. The inhibition in test [7] is 2.79%; in test [8], 0.09%; in test [9], -1.73%; in [10] it was -0.61%; in test [11], 1.51%; in test [12], 0.14%. For the same molecule, the inhibition in [13] was 0.33%; in [14], -0.15%; in test [15], -0.56%; in test [16], -0.51%; in [17] it was -0.78%; in test [18] it was 1.48%. Moreover, the inhibition in test [19] was found to be 1.83%; in [20] it was 0.96%.
On to `CS(=O)(=O)CCN(CC#N)Cc1ccc(-c2ccc3ncnc(Nc4ccc(OCc5cccc(F)c5)c(Cl)c4)c3c2)o1`, for which the inhibition in test [1] is -4.76%; in test [2], -2.15%; in test [3] it was -3.08%; in test [4] it was 2.42%; in [5] it was 3.06%; in [6] it was 0.52%. The inhibition in test [7] was 0.66%; in test [8] it was 1.58%; in [9], 1.54%; in test [10] it was 0.99%; in test [11], 1.43%; in test [12], 0.1%. Further, the inhibition in [13] was 0.19%; in test [14] it was -0.47%; in test [15] it was -0.29%; in test [16], -1.25%; in test [17], -1.73%; in test [18], 0.79%. For the same molecule, the inhibition was 0.34% in test [19] and -0.25% in test [20].
In the case of `Fc1cccc(COc2ccc(Nc3ncnc4sc(-c5cccs5)cc34)cc2Cl)c1`, the inhibition was -1.2% in test [1]; -0.65% in [2]; -0.35% in [3]; 1.57% in test [4]; 1.96% in test [5]; 0.03% in test [6]. In addition, the inhibition was 0.73% in [7]; 0.64% in test [8]; 0.87% in test [9]; 1.73% in test [10]; 2.28% in [11]; 0.99% in test [12]. The inhibition was 1.7% in test [13]; -0.29% in [14]; -0.48% in test [15]; -1.22% in test [16]; -0.28% in test [17]; 0.38% in [18]. Moreover, the inhibition is 1.25% in test [19] and -0.01% in test [20].
